Records with an inconclusive call do not appear. Calls of active or inactive are those of the source. Rule for the calls, unless noted: active = hit-call score of the fitted dose curve at least 0.9, where 1 is the maximum; inactive = score below 0.9.
Key:
[1] = target: Paired box protein Pax-6 (Homo sapiens) (UniProt P26367); assay: ATG_Pax6_CIS: Attagene CIS-FACTORIAL HepG2 Assay for human Paired Box 6 (PAX6) (AID 2282956); details: HepG2 CIS-FACTORIAL PAX6 reporter transcription, RNA readout; actives raise or lower the signal
How it was run: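 DMSO-referenced bidirectional fits of reporter mRNA fluorescence; HepG2 with transient cis-promoter MRTUs, 24 h post-dose, RT-PCR plus capillary electrophoresis detection.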

[2] = ATG_PXRE_CIS: Attagene CIS-FACTORIAL HepG2 Assay for human Pregnane X Receptor Element (PXRE) (AID 2282957); details: HepG2 Attagene CIS-FACTORIAL PXRE reporter, mRNA; actives raise or lower the signal
How it was run: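 Fluorescent capillary electrophoresis of amplified reporter cDNA gave the signal, collected 24 h after dosing HepG2 cells that held transfected cis-element reporter constructs.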

[3] = ATG_PPRE_CIS: Attagene CIS-FACTORIAL HepG2 Assay for human Peroxisome Proliferator-activated Response Element (PPRE) (AID 2282958); details: HepG2 PPRE cis-element reporter, Attagene transcription factor profiling; actives raise or lower the signal
How it was run: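 DMSO served as negative control and baseline for bidirectional curve fitting. Signal came from PPRE-regulated reporter mRNA in HepG2 cells, measured 24 h post-dosing by RT-PCR, 6-FAM primer extension and capillary electrophoresis.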

[4] = ATG_Sox_CIS: Attagene CIS-FACTORIAL HepG2 Assay for human SRY-box transcription factor (SOX) (AID 2282960); details: HepG2 Attagene cis-factorial SOX reporter, mRNA; actives raise or lower the signal
How it was run: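 Fluorescence-labelled cDNA fragments from reporter transcripts, sized by CE, give the signal. Cells: HepG2, transiently transfected with cis-regulated reporter units. Exposure 24 h; DMSO negative control; bidirectional curve fitting.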

[5] = target: Transcription factor Sp1 (Homo sapiens) (UniProt P08047); assay: ATG_Sp1_CIS: Attagene CIS-FACTORIAL HepG2 Assay for human Specificity Protein 1 (Sp1) (AID 2282961); details: HepG2 Sp1 cis-reporter transcription, actives raise or lower the signal
How it was run: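 Chemicals are dosed onto HepG2 cells transfected with multiple cis-promoter reporter constructs, and after 24 h reporter RNA is reverse-transcribed, PCR-amplified and resolved by capillary electrophoresis for fluorescence quantitation; activity is scored up or down against DMSO.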

[6] = ATG_SREBP_CIS: Attagene CIS-FACTORIAL HepG2 Assay for human Sterol Regulatory Element Binding (SREBP) (AID 2282962); details: HepG2 Attagene cis-factorial SREBP reporter, mRNA; actives raise or lower the signal
How it was run: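 In this cis-format assay, HepG2 liver cells express reporters controlled by promoter elements responsive to native transcription factors. Exposure lasts 24 h; reporter mRNA fluorescence from capillary electrophoresis gives the signal, fitted bidirectionally against DMSO.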

[7] = target: Signal transducer and activator of transcription 3 (Homo sapiens) (UniProt P40763); assay: ATG_STAT3_CIS: Attagene CIS-FACTORIAL HepG2 Assay for human Signal Transducer and Activator of Transcription 3 (STAT3) (AID 2282963); details: HepG2, Attagene cis-factorial STAT3 reporter transcription; actives raise or lower the signal
How it was run: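 Uses human liver HepG2 transiently carrying cis-regulated reporter transcription units. Following 24 h dosing, reporter mRNA induction was detected by RT-PCR and capillary electrophoresis, analysed bidirectionally versus DMSO.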

[8] = ATG_TA_CIS: Attagene CIS-FACTORIAL HepG2 Assay for human TA Basal Promoter (AID 2282964); details: HepG2 Attagene CIS-factorial TA basal promoter reporter; actives raise or lower the signal
How it was run: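 Transfected HepG2, 24 h compound exposure; RNA → RT-PCR → FAM primer extension → HpaI cut → CE fluorescence. Gain/loss-of-signal fitted against DMSO negative control. Background-control readout.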

[9] = ATG_TCF_b_cat_CIS: Attagene CIS-FACTORIAL HepG2 Assay for human T-Cell-Factor with beta-catenin (TCF/b-cat) (AID 2282965); details: HepG2 TCF/beta-catenin cis-reporter transcription, actives raise or lower the signal
How it was run: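 Using capillary electrophoresis as the read-out, labelled reporter cDNA fragments from transiently transfected HepG2 were sized and quantified. Exposure lasted 24 hours; activity in either direction was referenced to DMSO.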

[10] = ATG_TAL_CIS: Attagene CIS-FACTORIAL HepG2 Assay for human TAL Basal Promoter (AID 2282966); details: HepG2 Attagene cis-factorial TAL promoter reporter; actives raise or lower the signal;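 note: background control endpoint measuring basal TAL promoter reporter mRNA not a specific factor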
How it was run: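 Transiently transfected HepG2 (cis-regulated reporter units), 24 h treatment, mRNA read by fluorescent CE after RT-PCR; bidirectional fit, DMSO baseline.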

[11] = ATG_TGFb_CIS: Attagene CIS-FACTORIAL HepG2 Assay for human Transforming Growth Factor (TGF) (AID 2282967); details: HepG2 Attagene CIS TGFb reporter, mRNA transcription; actives raise or lower the signal
How it was run: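 Readout: fluorescently labeled reporter cDNA fragments resolved by capillary electrophoresis after RT-PCR. Transfected HepG2 cells dosed for 24 h; endogenous TF activity at TGFB1-linked cis element; gain or loss fitted relative to DMSO.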

[12] = target: Nuclear receptor subfamily 1 group I member 3 (Homo sapiens) (UniProt Q14994); assay: ATG_CAR_TRANS: Attagene TRANS-FACTORIAL HepG2 Assay for human Constitutive Androstane Receptor (CAR) (AID 2282969; active = hit-call score of the fitted dose curve at least 0.9, where 1 is the maximum;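 note: activators raise reporter mRNA above DMSO so AC50 marks induction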); details: HepG2 Attagene TRANS-FACTORIAL CAR reporter
How it was run: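 Steps: transient transfection of HepG2 with multiple GAL4-UAS reporter units; 24 h compound incubation; RNA isolation, RT-PCR, 6-FAM primer extension, HpaI digest; capillary electrophoresis. Gain-of-signal relative to DMSO negative control.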

[13] = target: Estrogen-related receptor gamma (Homo sapiens) (UniProt P62508); assay: ATG_ERRg_TRANS: Attagene TRANS-FACTORIAL HepG2 Assay for human Estrogen-Related Receptor gamma (ERRg) (AID 2282977; active = hit-call score of the fitted dose curve at least 0.9, where 1 is the maximum;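 note: hits increase reporter signal over DMSO so potencies reflect activators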); details: HepG2 Attagene TRANS reporter, ERRg transactivation
How it was run: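 Readout: fluorescent reporter-mRNA fragments resolved by capillary electrophoresis after RT-PCR and HpaI cut. Cells: transiently transfected HepG2 carrying GAL4-UAS reporters driven by exogenous NR-Gal4 chimeras, dosed 24 h. Activity fitted upward relative to DMSO baseline.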

[14] = ATG_RORE_CIS: Attagene CIS-FACTORIAL HepG2 Assay for human RAR-related Orphan Receptor Element (RORE) (AID 2282959); details: HepG2 Attagene cis-factorial RORE reporter, mRNA; actives raise or lower the signal
How it was run: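 Transfect HepG2 with MRTUs; treat 24 h; extract RNA; RT with oligo(dT); PCR with reporter-specific primers; 6-FAM primer extension; HpaI digest 2 h at 37 C; capillary electrophoresis. Fit vs DMSO, bidirectional.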

[15] = target: X-box-binding protein 1 (Homo sapiens) (UniProt P17861); assay: ATG_Xbp1_CIS: Attagene CIS-FACTORIAL HepG2 Assay for human X-box Binding Protein 1 (XBP1) (AID 2282972); details: HepG2 XBP1 cis-element reporter, Attagene multiplex; actives raise or lower the signal
How it was run: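 Changes in reporter transcript abundance, read by RT-PCR and capillary electrophoresis, reflect endogenous transcription factor activity. Transfected HepG2 cells received compound for 24 hours; DMSO defined baseline for bidirectional analysis.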

[16] = ATG_M_19_TRANS: Attagene TRANS-FACTORIAL HepG2 Assay for M19 Transcription Factor (Internal Marker) (AID 2282974; active = hit-call score of the fitted dose curve at least 0.9, where 1 is the maximum); details: HepG2 Attagene TRANS-FACTORIAL M19 internal marker reporter
How it was run: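 Multiplexed TRANS format: HepG2 liver cells bearing transient GAL4-UAS reporter units, chemical treatment 24 h, reporter transcripts quantified by RT-PCR plus capillary electrophoresis. DMSO defines baseline.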

[17] = ATG_GAL4_TRANS: Attagene TRANS-FACTORIAL HepG2 Assay for GAL4 (Internal Marker) (AID 2282976; active = hit-call score of the fitted dose curve at least 0.9, where 1 is the maximum); details: HepG2 Attagene TRANS GAL4 internal marker reporter
How it was run: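 HepG2 cells transiently transfected with multiplexed GAL4-UAS reporter constructs were dosed for 24 h. Reporter mRNA was measured by RT-PCR, 6-FAM primer extension, HpaI digestion and capillary electrophoresis, and gain of signal was fitted relative to DMSO.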

[18] = ATG_VDRE_CIS: Attagene CIS-FACTORIAL HepG2 Assay for human Vitamin D Receptor Element (VDRE) (AID 2282968); details: HepG2 VDRE cis-reporter transcription, actives raise or lower the signal
How it was run: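 Transfected HepG2 reporter cells, chemical treatment 24 h. RNA isolated, cDNA amplified with reporter-specific primers, products analysed by capillary electrophoresis. Endpoint fitted in both directions versus DMSO.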

[19] = target: Estrogen receptor (Homo sapiens) (UniProt P03372); assay: ATG_ERa_TRANS: Attagene TRANS-FACTORIAL HepG2 Assay for human Estrogen Receptor alpha (ERa) (AID 2282970; active = hit-call score of the fitted dose curve at least 0.9, where 1 is the maximum); details: HepG2 Attagene TRANS ERa GAL4 reporter, mRNA
How it was run: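 One of 30 multiplexed endpoints from a HepG2 TRANS system, this one reports ERa-Gal4-driven reporter mRNA. Transcripts were quantified 24 hours post-dosing by fluorescent RT-PCR and capillary electrophoresis, with activity scored as induction over DMSO.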

[20] = target: Steroid hormone receptor ERR1 (Homo sapiens) (UniProt P11474); assay: ATG_ERRa_TRANS: Attagene TRANS-FACTORIAL HepG2 Assay for human Estrogen-Related Receptor alpha (ERRa) (AID 2282971; active = hit-call score of the fitted dose curve at least 0.9, where 1 is the maximum); details: HepG2 Attagene TRANS reporter, ERRa transactivation
How it was run: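 HepG2 cells transiently transfected with multiplexed GAL4-UAS reporter units reading chimeric ERRa-Gal4 activity; 24 h compound exposure. Reporter mRNA measured by RT-PCR, 6-FAM labelling, HpaI digest and capillary electrophoresis; gain of signal fitted versus DMSO baseline.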

Measured: AC50

Sequence of X-box-binding protein 1 (Homo sapiens) (P17861 whole entry, looked up): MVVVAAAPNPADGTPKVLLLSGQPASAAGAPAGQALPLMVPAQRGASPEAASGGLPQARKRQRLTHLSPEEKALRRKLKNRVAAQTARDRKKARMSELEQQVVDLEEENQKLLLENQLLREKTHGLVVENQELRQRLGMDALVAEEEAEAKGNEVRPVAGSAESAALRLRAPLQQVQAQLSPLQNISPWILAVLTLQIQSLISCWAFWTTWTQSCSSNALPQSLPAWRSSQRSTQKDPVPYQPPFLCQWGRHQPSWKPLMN
Sequence of Transcription factor Sp1 (Homo sapiens) (P08047 whole entry, looked up): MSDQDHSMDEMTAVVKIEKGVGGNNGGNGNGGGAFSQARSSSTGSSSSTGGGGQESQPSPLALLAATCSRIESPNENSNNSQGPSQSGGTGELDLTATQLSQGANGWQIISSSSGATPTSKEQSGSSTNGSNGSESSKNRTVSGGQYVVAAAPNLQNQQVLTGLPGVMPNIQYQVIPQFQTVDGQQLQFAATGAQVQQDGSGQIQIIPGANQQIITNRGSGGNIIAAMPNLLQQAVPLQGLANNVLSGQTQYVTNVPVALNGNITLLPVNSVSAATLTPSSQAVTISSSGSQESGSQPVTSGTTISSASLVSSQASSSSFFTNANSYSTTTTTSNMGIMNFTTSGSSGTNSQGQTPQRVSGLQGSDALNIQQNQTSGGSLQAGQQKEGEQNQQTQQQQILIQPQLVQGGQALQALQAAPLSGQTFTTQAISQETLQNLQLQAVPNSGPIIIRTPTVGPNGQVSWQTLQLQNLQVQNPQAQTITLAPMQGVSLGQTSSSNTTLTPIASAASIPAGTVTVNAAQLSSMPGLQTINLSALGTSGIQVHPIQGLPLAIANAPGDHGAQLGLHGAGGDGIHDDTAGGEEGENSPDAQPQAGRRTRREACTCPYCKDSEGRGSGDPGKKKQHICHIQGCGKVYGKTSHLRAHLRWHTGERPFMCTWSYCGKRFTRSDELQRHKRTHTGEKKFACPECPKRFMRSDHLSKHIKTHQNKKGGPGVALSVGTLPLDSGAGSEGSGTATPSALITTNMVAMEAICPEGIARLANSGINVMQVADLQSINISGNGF
Sequence of Estrogen receptor (Homo sapiens) (P03372 whole entry, looked up, the tested form may be a part): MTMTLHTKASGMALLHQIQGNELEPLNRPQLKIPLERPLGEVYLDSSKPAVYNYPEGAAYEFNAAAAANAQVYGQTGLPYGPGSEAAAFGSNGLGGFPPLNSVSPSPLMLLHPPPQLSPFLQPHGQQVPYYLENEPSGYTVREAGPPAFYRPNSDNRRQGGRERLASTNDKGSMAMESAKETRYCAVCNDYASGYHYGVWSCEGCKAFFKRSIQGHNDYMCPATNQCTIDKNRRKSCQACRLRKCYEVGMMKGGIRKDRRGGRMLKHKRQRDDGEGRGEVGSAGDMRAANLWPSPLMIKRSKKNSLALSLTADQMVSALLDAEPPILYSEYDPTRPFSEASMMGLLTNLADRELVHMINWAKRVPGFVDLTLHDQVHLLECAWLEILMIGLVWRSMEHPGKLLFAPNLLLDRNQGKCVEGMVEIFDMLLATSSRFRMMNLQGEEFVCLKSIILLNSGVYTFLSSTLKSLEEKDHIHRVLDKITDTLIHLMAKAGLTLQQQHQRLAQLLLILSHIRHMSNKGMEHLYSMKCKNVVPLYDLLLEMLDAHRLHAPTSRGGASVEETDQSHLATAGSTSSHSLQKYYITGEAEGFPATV
Sequence of Nuclear receptor subfamily 1 group I member 3 (Homo sapiens) (Q14994 whole entry, looked up, the tested form may be a part): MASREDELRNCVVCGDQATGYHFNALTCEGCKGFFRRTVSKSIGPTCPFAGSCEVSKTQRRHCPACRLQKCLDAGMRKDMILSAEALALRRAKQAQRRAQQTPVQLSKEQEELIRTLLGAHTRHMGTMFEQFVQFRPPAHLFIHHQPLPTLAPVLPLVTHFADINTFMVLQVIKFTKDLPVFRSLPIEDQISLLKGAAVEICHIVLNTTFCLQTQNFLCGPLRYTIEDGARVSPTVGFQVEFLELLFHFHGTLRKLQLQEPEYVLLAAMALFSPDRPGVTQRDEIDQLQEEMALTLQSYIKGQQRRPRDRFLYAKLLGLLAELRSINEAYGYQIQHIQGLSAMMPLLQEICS
Sequence of Signal transducer and activator of transcription 3 (Homo sapiens) (P40763 whole entry, looked up): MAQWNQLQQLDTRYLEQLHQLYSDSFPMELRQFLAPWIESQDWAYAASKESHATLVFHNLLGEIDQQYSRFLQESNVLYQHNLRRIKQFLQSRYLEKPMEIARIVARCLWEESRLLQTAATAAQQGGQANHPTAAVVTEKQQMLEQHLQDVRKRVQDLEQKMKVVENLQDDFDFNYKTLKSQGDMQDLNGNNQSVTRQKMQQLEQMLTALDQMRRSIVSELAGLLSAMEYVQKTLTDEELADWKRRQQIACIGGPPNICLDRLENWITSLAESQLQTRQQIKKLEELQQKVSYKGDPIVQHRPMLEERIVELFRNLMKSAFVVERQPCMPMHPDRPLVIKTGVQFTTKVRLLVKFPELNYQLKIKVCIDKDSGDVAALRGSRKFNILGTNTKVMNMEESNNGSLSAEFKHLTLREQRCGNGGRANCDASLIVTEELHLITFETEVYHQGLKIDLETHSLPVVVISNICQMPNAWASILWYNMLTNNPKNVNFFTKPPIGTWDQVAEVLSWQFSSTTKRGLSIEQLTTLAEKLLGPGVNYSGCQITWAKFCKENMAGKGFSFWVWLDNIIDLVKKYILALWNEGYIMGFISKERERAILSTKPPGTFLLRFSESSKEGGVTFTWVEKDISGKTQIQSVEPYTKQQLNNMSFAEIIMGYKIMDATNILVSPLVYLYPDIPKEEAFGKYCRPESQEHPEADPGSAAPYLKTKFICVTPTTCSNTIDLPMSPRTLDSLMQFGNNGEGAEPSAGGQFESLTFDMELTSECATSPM
Sequence of Paired box protein Pax-6 (Homo sapiens) (P26367 whole entry, looked up): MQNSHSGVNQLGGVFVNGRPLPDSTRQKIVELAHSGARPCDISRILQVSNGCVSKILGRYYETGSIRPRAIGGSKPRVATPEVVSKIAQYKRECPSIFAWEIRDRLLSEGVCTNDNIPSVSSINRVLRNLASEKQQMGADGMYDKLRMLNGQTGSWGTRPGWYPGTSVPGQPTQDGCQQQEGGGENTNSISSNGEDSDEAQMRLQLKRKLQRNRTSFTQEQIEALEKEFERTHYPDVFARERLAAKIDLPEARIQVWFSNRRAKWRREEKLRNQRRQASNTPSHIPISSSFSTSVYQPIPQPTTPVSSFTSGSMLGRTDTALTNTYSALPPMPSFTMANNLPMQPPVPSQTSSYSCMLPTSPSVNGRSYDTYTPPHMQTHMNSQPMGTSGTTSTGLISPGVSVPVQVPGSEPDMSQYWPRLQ
Sequence of Estrogen-related receptor gamma (Homo sapiens) (P62508 whole entry, looked up, the tested form may be a part): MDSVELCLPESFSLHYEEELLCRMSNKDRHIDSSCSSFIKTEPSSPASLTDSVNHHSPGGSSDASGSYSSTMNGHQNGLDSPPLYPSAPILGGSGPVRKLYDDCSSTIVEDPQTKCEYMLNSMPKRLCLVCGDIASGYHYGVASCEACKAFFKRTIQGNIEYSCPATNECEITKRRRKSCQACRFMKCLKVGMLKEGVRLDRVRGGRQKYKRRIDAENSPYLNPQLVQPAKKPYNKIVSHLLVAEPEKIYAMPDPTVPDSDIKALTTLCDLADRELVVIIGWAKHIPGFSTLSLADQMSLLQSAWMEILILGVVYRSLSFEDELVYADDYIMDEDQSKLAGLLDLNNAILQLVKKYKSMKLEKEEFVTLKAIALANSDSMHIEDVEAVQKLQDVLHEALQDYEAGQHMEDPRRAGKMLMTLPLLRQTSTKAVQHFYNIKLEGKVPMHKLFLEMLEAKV
Sequence of Steroid hormone receptor ERR1 (Homo sapiens) (P11474 whole entry, looked up, the tested form may be a part): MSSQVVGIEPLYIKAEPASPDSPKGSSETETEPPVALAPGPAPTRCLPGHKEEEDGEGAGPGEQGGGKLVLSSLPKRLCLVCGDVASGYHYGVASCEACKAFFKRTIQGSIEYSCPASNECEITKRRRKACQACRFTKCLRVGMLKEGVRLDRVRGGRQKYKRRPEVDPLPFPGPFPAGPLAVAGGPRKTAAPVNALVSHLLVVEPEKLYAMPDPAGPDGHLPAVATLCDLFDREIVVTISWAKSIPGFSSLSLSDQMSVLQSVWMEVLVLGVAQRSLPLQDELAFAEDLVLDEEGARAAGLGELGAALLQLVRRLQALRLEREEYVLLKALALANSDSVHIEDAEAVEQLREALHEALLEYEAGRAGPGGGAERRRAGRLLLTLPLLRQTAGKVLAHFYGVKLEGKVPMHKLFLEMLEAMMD

CCOC(=O)c1ccccc1OC
active: [2] 54 µM
not listed: [14] | [15] | [16] | [17] | [18] | [19] | [20]
inactive: all other assays above

CN(C)c1ccc(O)c2c1C[C@H]1C[C@H]3[C@H](N(C)C)C(=O)C(C(N)=O)=C(O)[C@@]3(O)C(=O)C1=C2O
not listed: [3] | [13] | [18] | [19] | [20]
inactive: all other assays above

CCCCCCCCCCN
not listed: [3] | [12] | [13] | [17] | [18] | [19] | [20]
inactive: all other assays above

NC(=O)Nc1ccc(Cl)cc1
not listed: [4] | [11] | [14] | [15]
inactive: all other assays above

CC(C)=CCC[C@H](C)CC=O
active: [2] 45.3 µM
not listed: [3] | [12] | [13] | [16] | [19] | [20]
inactive: all other assays above

NC(N)=NC(=O)c1nc(Cl)c(N)nc1N
not listed: [3] | [12] | [13] | [16] | [17] | [20]
inactive: all other assays above

CCCCc1ccc(N)cc1
active: [9] 28.2 µM | [19] 12.8 µM
not listed: [3] | [13] | [16] | [17] | [20]
inactive: all other assays above

CC(C)C1CCC(O)CC1 (stereo unspecified)
not listed: [3] | [12] | [13] | [16] | [17] | [18] | [19] | [20]
inactive: all other assays above

CN(C)C(=N)N=C(N)N
not listed: [6] | [13] | [14] | [18] | [19] | [20]
inactive: all other assays above

Reference: PubChem BioAssay (EPA / NIEHS)
